# An excerpt weighted towards active compounds, which were near 12% of everything screened.
# Sfp PPTase inh: Sfp phosphopantetheinyl transferase inhibition; Q9F4F7; Biochemical Sfp PPTase activity, qHTS; Potency, µM, for inactives: largest response in the series, negative = inhibition, most hits filed as inhibitors; 3.5% of 310,000 active;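 further: the enzyme is Sfp with the accession as filed and its product quenches rhodamine fluorescence; 0% = enzyme reaction without inhibitor and -100% = no enzyme wells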
#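 With Hepes-Na pH 7.6 buffer containing 10 mM MgCl2, Sfp (15 nM) modified BHQ-2-YbbR (12.5 uM) using rhodamine-CoA (5 uM). Two reads 30 minutes apart at 525/598 nm yielded each well's rate.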
# Gal4-VP16 FLuc: inhibits Gal4-VP16 luciferase reporter, ROR gamma counter-screen; Drosophila S2 Gal4-VP16 UAS-luciferase, luminescence, 20 h; Potency, µM (titrated, usually from 53.6 µM), for inactives: at the highest dose activity, negative = inhibition, hits mostly inhibitors; 3.5% of 310,000 active; AID 2546;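 further: Gal4-VP16 expression switched on by copper sulfate through the metallothionein promoter; nearly all actives have a fitted effect of over 50% in size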
# PLK1 PBD block: blocks phosphopeptide binding to human PLK1 polo-box domain; P53350; AID 720504; Plk1 PBD binding of FITC phosphopeptide, fluorescence polarization; 2.8% of 360,000 active; Potency, µM, inactives show max response, negative = inhibition, usual class: inhibitors; further: series mostly up to about 57 µM; nearly all actives have a fitted effect of over 65% in size
# RORgamma inh: blocks mouse ROR gamma transcriptional activity. Drosophila S2 Gal4-RORgamma UAS-luciferase reporter, 20 h. Potency, µM (doses to about 53.6 µM), for inactives: at the highest dose activity change, negative = inhibition, hits mostly inhibitors. 5.4% of 310,000 active. P51450; further: nearly all actives have a fitted effect of over 60% in size
#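 Drosophila Schneider cells stably carrying a metallothionein-driven Gal4 DBD–ROR gamma fusion and a UAS-Photinus luciferase reporter were exposed to compound for 1 hr, then induced with copper sulfate (700 uM final) for 20 hr at ambient temperature before luminescence reading.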
# ALDH1A1 block: ALDH1A1 (human) enzyme inhibition; Purified ALDH1A1, NADH fluorescence, propionaldehyde substrate; Potency, µM (highest dose often 75.3 µM), for the others: at the highest dose activity, negative = inhibition, usual class: inhibitors; 7.3% of 220,000 active; AID 1030; active means well fitted inhibition curve with a large enough effect, not every such curve was filed as active; inconclusive means small, poorly fitted or top-dose-only effect, or another doubt; inactive means no such curve, though single readings can be large or run the other way;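 further: plate controls were no enzyme wells and a reference inhibitor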
# Target sequence (P00352 whole entry, looked up): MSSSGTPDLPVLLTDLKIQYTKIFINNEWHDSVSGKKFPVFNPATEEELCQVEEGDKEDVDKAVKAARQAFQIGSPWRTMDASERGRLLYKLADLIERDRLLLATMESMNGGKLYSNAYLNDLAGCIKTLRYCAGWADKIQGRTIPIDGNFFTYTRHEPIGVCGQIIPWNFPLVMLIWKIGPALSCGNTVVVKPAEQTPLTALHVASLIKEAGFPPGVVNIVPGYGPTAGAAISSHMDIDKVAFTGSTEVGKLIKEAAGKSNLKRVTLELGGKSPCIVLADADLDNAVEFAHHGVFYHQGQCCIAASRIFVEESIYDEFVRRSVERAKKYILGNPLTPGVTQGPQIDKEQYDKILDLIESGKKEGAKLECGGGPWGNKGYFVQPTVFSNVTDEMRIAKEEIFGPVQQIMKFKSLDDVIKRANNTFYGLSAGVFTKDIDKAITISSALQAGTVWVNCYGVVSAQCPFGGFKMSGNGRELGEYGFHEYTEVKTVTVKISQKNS
# TbPYK inh: Trypanosoma brucei pyruvate kinase inhibition, cherry-pick confirmation; shares compounds with PLK1 PBD block; recombinant TbPYK, Kinase-Glo ATP luminescence; Potency, µM (series often up to 76.9 µM), inactives show at the top dose activity change, negative = inhibition, most hits filed as inhibitors; 67% of 890 active; further: nearly all actives have a fitted effect of over 70% in size
# TbPYK ADP-Glo: inhibits T. brucei pyruvate kinase in orthogonal ADP-Glo assay. AID 720584. shares compounds with PLK1 PBD block. recombinant TbPYK, ADP-Glo luminescence, 60 min. 62% of 890 active. Potency, µM (titrated, usually from 76.9 µM), without a hit: top-dose activity change, negative = inhibition, hits mostly inhibitors; further: nearly all actives have a fitted effect of over 75% in size
# An asterisk follows results filed as active; ? = inconclusive; nt = not tested or not shown; ! = not confirmed by another sample; [ ] = dose if it differs, or a comment. Unless noted, the call rests on the fitted dose curve; in most records, active means well fitted curve in the direction sought with a large enough effect; inconclusive means small, poorly fitted or top-dose-only effect, or another doubt; inactive means no such curve, though single readings can be large; an effect the other way counts as inactive or inconclusive. Unless noted, on the % scale 0 is the no-effect control and ±100 the full control effect; potency means the concentration at half of the fitted maximal effect.
SMILES,Sfp PPTase inh,Gal4-VP16 FLuc,PLK1 PBD block,RORgamma inh,ALDH1A1 block,TbPYK inh,TbPYK ADP-Glo
CCC(C)C(=O)OC1C[C@@]2(C)C(c3ccoc3)OC(=O)CC23OC2(C)OC34C(OC(=O)C(C)C)[C@]3(O)C(OC(=O)C5(C)OC5C)[C@]5(C)CC3(O)[C@](C)(C5CC(=O)OC)C14O2 (stereo partly drawn),17%,-20%,nt,29%,1%,nt,nt
CC1CCN(C(CC(=O)c2ccccc2)C(=O)c2ccccc2)CC1 (stereo not drawn),nt,nt,?,nt,nt,20µM*,13µM*
Cc1ccc2c(c1)=NC(=O)/C(=C/c1c(O)[nH]c(=O)[nH]c1=O)C=2,35µM*,-10%,15µM*,-6%,nt,25µM*,22µM*
N[C@@H](CSC1c2ccccc2-c2ccccc21)C(=O)O,nt,nt,nt,nt,7%[13.5 µM],nt,nt
COc1cc(/C=C/[N+](=O)[O-])ccc1OC(=O)c1cccnc1,-94%,3.5µM*,3.4µM*,6.3µM*,nt,7.1µM*,16µM*
CC(=O)O[C@H]1[C@H]2[C@@H](OC(=O)Cc3ccccc3)[C@@H](C)C[C@]2(OC(C)=O)C(=O)/C(C)=C/[C@@H]2[C@H](CC[C@@]13CO3)C2(C)C,0%,0%,nt,?,-2%,nt,nt
C[N+]1([O-])CCC[C@@H]1c1cccnc1 (stereo partly drawn),30%,nt,nt,nt,-1%,nt,nt
O=C1CC=C2C3CC4N(CCC45c4cc(O)c(O)cc4N1C25)CC3=CCBr (stereo not drawn),nt,nt,5.3µM*,nt,nt,7.9µM*,13µM*
O=C(O)CCn1cc(C=C2C(=O)NC(=O)NC2=O)c(-c2cc3ccccc3oc2=O)n1,40µM*,-4%,15µM*,4%,?,11µM*,32µM*
CCOP(=O)(C1=C(O)C(=O)C(C(C)(C)C)=CC1=O)c1ccccc1 (stereo not drawn),40µM*,18%,?,-2%,?,?,?
CCOC(=O)[C@]12Cc3ccccc3[C@H]1N(C(C)C)C(=O)c1ccccc12,nt,nt,?,nt,nt,22µM*,32µM*
CN[C@H](C)[C@H](O)c1ccccc1,8%,-9%,0%,-8%,nt,nt,nt
CSc1ncc(/C=C2/C(=O)NC(=O)N(C)C2=O)cn1,-95%,-6%,11µM*,-7%,-9%,?,?
C/C=C(/C)C(=O)OC1CC[C@]2(C)C3CCC4[C@]5(O)CC(O)[C@]6(O)C(CN7CC(C)CCC7[C@]6(C)O)[C@]5(O)C[C@@]42O[C@]13O (stereo partly drawn),2%,2%,nt,-1%,3%,nt,nt
CCCCC(=O)N/N=C/c1c(O)n(CCc2ccc(OC)c(OC)c2)c(=O)[nH]c1=O,6%,-1%,-14%,-33%,1%,nt,nt
NC1CCc2cc(O)c(O)cc2C1 (stereo not drawn),40µM*,nt,1%,nt,7.9µM*!,-95%,28µM*
CNC(=O)O/N=C(/C)SC,16%,-10%,nt,-6%,-3%,nt,nt
CCCCC/C=C\C/C=C\C/C=C\C/C=C\CCCC(N)=O,28%,-2%,nt,-36%,-4%,nt,nt
O=C(Oc1ccccc1)N1CCC2(CCCN(C(c3ccccc3)c3ccccc3)C2)CC1,-8%,-11%,nt,?,9%,nt,nt
O=C1NC(=O)C(=Cc2ccc(Sc3ccccc3)o2)C(=O)N1,25µM*,?,0.67µM*,-20%,nt,32µM*,35µM*
NNc1nncn1N,nt,nt,nt,nt,-8%[13.5 µM],nt,nt
Cc1cc(C(=O)OCC(=O)NC(=O)c2cccn2C)c2ccccc2n1,-6%,0%,5%,12%,?,nt,nt
COc1cc(O)c(C(=O)O)c(-c2cc(O)c(O)cc2C)c1,2%,-4%,?,29%,nt,2µM*,10µM*
COc1ccc(NC2=NCC(C)S2)cc1 (stereo not drawn),14%,17%,-19%,-29%,20%,nt,nt
NCCNC[C@@H](N)CCCN=C(N)N[N+](=O)[O-],11%,-11%,nt,-6%,nt,nt,nt
O=C1NC(=O)C(=Cc2coc3ccc(O)cc3c2=O)C(=O)N1,13µM*,-6%,27µM*,-1%,3.5µM*,14µM*,?

# High-throughput results (PubChem)
